From PubChem BioAssay (EPA / NIEHS)
Several values for one entry are separate records, joined by “and”; a condition that tells them apart may be missing. Equal values may be shown once. Activity calls are given as the source filed them. How the source made its calls: active means hit-call score of the fitted dose curve at least 0.9, where 1 is the maximum; inactive means score below 0.9.

Assay: APR_HepG2_MitoMass_1hr: Apredica 1-hour HepG2 Assay for Mitochondrial Mass (AID 2282674)
Conditions: high-content imaging, actives raise or lower the signal
Description: APR_HepG2_1hr is a cell-based, multiplexed-readout assay that uses HepG2, a human liver cell line, with measurements taken at 1 hour after chemical dosing in a 384-well plate.APR_HepG2_MitoMass_1hr is one of 10 assay component(s) measured or calculated from the APR_HepG2_1hr assay. It is designed to make measurements of cell phenotype, a form of morphology reporter, as detected with fluorescence intensity signals by HCS Fluorescent Imaging technology.Data from the assay component APR_HepG2_MitoMass_1hr was analyzed into 1 assay endpoint. This assay endpoint, APR_HepG2_MitoMass_1hr, was analyzed with bidirectional fitting relative to DMSO as the negative control and baseline of activity. Using a type of morphology reporter, gain or loss-of-signal activity can be used to understand changes in the signaling. Furthermore, this assay endpoint can be referred to as a primary readout, because this assay has produced multiple assay endpoints where this one serves a signaling function. To generalize the intended target to other relatable targets, this assay endpoint is annotated to the cell morphology intended target family, where the subfamily is organelle conformation.
Cells were treated with dimethyl sulfoxide (DMSO) as a solvent control at a final concentration of 0.5% v/v or with compounds in DMSO with a resulting final DMSO concentration of 0.5% v/v. Compound treatment was done at concentrations of 0.39, 0.78, 1.56, 3.12, 6.24, 12.5, 25, 50, 100, and 200 uM in duplicate on each plate. Cells were treated with compounds for 1, 24, or 72 hr. Carbonyl […] m-chloro-phenylhydrazone (CCCP) and taxol were used as positive controls for mitochondrial function and cytoskeletal stability, respectively; DMSO served as the negative control for this experiment. Cells were fixed by the direct addition of 50 uL formaldehyde in Hank's Balanced Salt Solution (HBSS) to a final concentration of 3.7%. After incubation in the fixation medium for 30 min at room temperature (293-298 K), cells were rinsed twice with HBSS and treated with cell permeabilization buffer (16 uL of 0.5% Triton X-100) for 10 min at room temperature (293-298 K) before labeling. For mitochondrial membrane potential and mitochondrial measurements, pre-fixed cells were incubated with 50 uL of MitoTracker Red CMXRos (Invitrogen) at a concentration of 250 nM for 30 min before fixation. In the remaining cases, post-fixed cells were labeled by incubation with a multiplexed mixture of primary antibodies in HBSS for 60 min at room temperature (293-298 K) to detect immunoreactivity of c-Jun (1:500), phospho-histone H3 (1:100), phospho-histone H2A.x (1:200), p53 (1:400), alpha-tubulin (1:200) and Hoechst 33342 (2 ug/mL). Cells were labeled for multiplexed imaging on two separate plates: a) Hoechst 33342, MitoTracker Red, phospho-histone H3, and alpha-tubulin, and b) Hoechst 33342, phospho-histone H2A.x, and c-Jun. A final rinse with HBSS (50 uL) was performed before analysis. The primary and secondary antibodies for the proteins were phospho-histone H3 (rabbit anti-phospho-histone H3 and FITC-donkey anti-rabbit IgG), phospho-histone H2A.x (mouse anti-phospho-histone H2A.x and FITC-donkey anti-mouse IgG), c-Jun (rabbit anti-phospho-c-Jun and Cy3-donkey anti-rabbit IgG), p53 (sheep anti-p53 and Cy5-donkey anti-sheep IgG), alpha-tubulin (mouse anti-alpha-tubulin and Cy5-donkey anti-mouse IgG). These antibodies are available as the CellCiphr HepG2 assay kit (Millipore).Digital images of each well were captured using a Cellomics ArrayScan VTI (Thermo Scientific Cellomics) (0.8 NA objective, 0.63x optical coupler, and XF-93 filter set) at 20x magnification. The images were acquired using the autofocus feature of the ArrayScan instrument, which entails the following steps. First, the camera focuses on channel 1 (Hoechst 33342), where nuclei are identified. Second, a Z offset of 1 um is used for capturing mitochondria (MitoTracker Red). Third, a Z offset of -2 um is used for capturing the cytoskeleton (tubulin). […]

| Compound | outcome | AC50 |
| --- | --- | --- |
| COC(=O)C(C)Oc1ccc(Oc2ccc(Cl)cc2Cl)cc1 (stereo not given) | inactive | – |
| CNC(=O)ON=CC(C)(C)SC | inactive | – |
| CCCC1COC(Cn2cncn2)(c2ccc(Cl)cc2Cl)O1 (stereo not given) | inactive | – |
| COc1cnc(OC)n2nc(NS(=O)(=O)c3c(OCC(F)F)cccc3C(F)(F)F)nc12 | inactive | – |
| CCNc1nc(Cl)nc(NC(C)C)n1 | inactive | – |
| COc1nc(C)nc(NC(=O)NS(=O)(=O)c2ccccc2Cl)n1 | inactive | – |
| C=CCC1=C(C)[C@@H](OC(=O)[C@@H]2[C@@H](C=C(C)C)C2(C)C)CC1=O | inactive | – |
| CCCCOC(=O)c1ccccc1C(=O)OCCCC | inactive | – |
| COc1nc(NC(C)C)nc(NC(C)C)n1 | inactive | – |
| OC(c1ccc(Cl)cc1)(c1cncnc1)c1ccccc1Cl (stereo not given) | inactive | – |
| CC1COC(Cn2cncn2)(c2ccc(Oc3ccc(Cl)cc3)cc2Cl)O1 (stereo not given) | inactive | – |
| C#CCOS(=O)OC1CCCCC1Oc1ccc(C(C)(C)C)cc1 (stereo not given) | inactive | – |
| CCOc1cc(Oc2ccc(C(F)(F)F)cc2Cl)ccc1[N+](=O)[O-] | inactive | – |
| O=C(O)c1nc(Cl)ccc1Cl | inactive | – |
| O=C(Nc1ccccc1)Nc1ccnc(Cl)c1 | inactive | – |
| CCNc1nc(Cl)nc(NCC)n1 | inactive | – |
| COC(=O)C=C(C)OP(=O)(OC)OC | inactive | – |
| Cc1c(F)c(F)c(COC(=O)C2C(/C=C(\Cl)C(F)(F)F)C2(C)C)c(F)c1F (stereo not given) | inactive | – |
| CC(C)(C)c1ccc(CSc2cnn(C(C)(C)C)c(=O)c2Cl)cc1 | inactive | – |
| COc1nc(C)nc(NC(=O)NS(=O)(=O)c2ccccc2CCC(F)(F)F)n1 | inactive | – |

| Compound | outcome | AC50 |
| --- | --- | --- |
| CS/C(C)=N/OC(=O)N(C)SN(C)C(=O)O/N=C(\C)SC | inactive | – |
| COc1ccc(C(c2ccc(OC)cc2)C(Cl)(Cl)Cl)cc1 | inactive | – |
| CNC(=S)S | inactive | – |
| CON(C)C(=O)Nc1ccc(Cl)c(Cl)c1 | inactive | – |
| CO/C=C(/C(=O)OC)c1ccccc1Oc1cc(Oc2ccccc2C#N)ncn1 | inactive | – |
| CCOP(=S)(OCC)SCn1c(=O)oc2cc(Cl)ccc21 | inactive | – |
| Cc1cc(Cl)ccc1OCC(=O)O | inactive | – |
| O=C(O)COc1nc(Cl)c(Cl)cc1Cl | inactive | – |
| CCCN(CCC)c1c([N+](=O)[O-])cc(S(N)(=O)=O)cc1[N+](=O)[O-] | inactive | – |
| Oc1ccccc1-c1ccccc1 | inactive | – |
| CC1=C(C(=O)Nc2ccccc2)SCCO1 | inactive | – |
| CCCCNC(=O)OCC#CI | – | 47.8 µM (active) and 60.6 µM (active) |
| N#Cc1nn(-c2c(Cl)cc(C(F)(F)F)cc2Cl)c(N)c1S(=O)C(F)(F)F (stereo not given) | inactive | – |
| CCc1nn(C)c(C(=O)NCc2ccc(C(C)(C)C)cc2)c1Cl | inactive | – |
| COC(=O)c1ccccc1C(=O)OC | inactive | – |
| CC(C)C1(C)N=C(c2nc3ccccc3cc2C(=O)O)NC1=O (stereo not given) | inactive | – |
| Fc1ccc(Oc2ccnc3cc(Cl)cc(Cl)c23)cc1 | inactive | – |
| N#CC(CCc1ccc(Cl)cc1)(Cn1cncn1)c1ccccc1 (stereo not given) | inactive | – |
| CC(Oc1ccc(Cl)cc1Cl)C(=O)O (stereo not given) | inactive | – |
| COP(N)(=O)SC (stereo not given) | inactive | – |
